# Several values for one entry are separate records, joined by “and”; a condition that tells them apart may be missing. Equal entries are not always repeated. Records with an inconclusive call do not appear. Where a call stands in place of a potency, no number is given. Some compounds were tested as several samples or in several runs, with calls that do not always agree. Activity calls are given as the source filed them. Unless noted, calls come from the whole dose curve.
# Tests used:
# [1] = Nuclear factor erythroid 2-related factor 2/antioxidant responsive element (Nrf2/ARE) small molecule agonists: qHTS cell viability counter screen in human keratinocytes (AID 1919968; active = well fitted curve in the direction sought with a large enough effect in the repeat runs; an effect the other way counts as inactive or inconclusive; note: nearly all actives have a fitted effect of over 55% in size; note: potency is the fitted concentration of half-maximal effect)
# Procedure, shortened: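 Viability counter-screen: KeratinoSens reporter cells, DMSO-delivered compounds, 23 h at 37 C, CellTiter-Fluor fluorescence.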
# [2] = biological target: Gonadotropin-releasing hormone receptor (Homo sapiens) (UniProt P30968); test: Human gonadotropin-releasing hormone receptor (GnRHR) small molecule agonists, calcium flux assay in GnRHR-HEK293 cells (AID 1920063); note: nearly all actives have a fitted effect of over 35% in size
# Procedure, shortened: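 Tox21-format agonist screen using human GnRHR-expressing HEK293 cells and a fluorescent calcium dye; kinetic 3-min fluorescence reading after compound addition, 15-point concentration series run in triplicate.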
# [3] = G protein-coupled receptor (GPCR) small molecule agonists, calcium flux assay: HEK293 wild type cell line counter screen (AID 1920065)
# Procedure, shortened: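 In this agonist-mode screen, ATP is the positive control and DMSO the vehicle. Cells grow 18 h before a 1 h dye incubation at 37 C; signal is taken at Ex/Em 480/540 over 3 min.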
# [4] = p53 small molecule agonists, cell-based qHTS assay with human liver microsomes (AID 1963577);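 note: p53 response element beta-lactamase reporter cells with liver microsomes plus NADPH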
# Procedure, shortened: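 16 h, 37 C exposure of p53RE-bla cells to compounds with human liver microsomes and NADPH (0.5 mg/mL final each); detection via LiveBLAzer mixture, 2 h dark at room temperature.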
# [5] = p53 small molecule agonists, cell-based qHTS assay with rat liver microsomes (AID 1963578)
# Procedure, shortened: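 With rat liver microsomes and NADPH present (0.5 mg/mL final each), p53RE-bla cells are treated with compound for 16 h at 37 C. LiveBLAzer detection mixture is then applied for 2 h at room temperature in the dark.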
# [6] = p53 small molecule agonists, cell-based qHTS assay with human liver microsomes: qHTS cell viability counter screen (AID 1963579); note: nearly all actives have a fitted effect of over 45% in size; note: potency is the fitted concentration of half-maximal effect
# Procedure, shortened: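 In this multiplexed counter screen, the reporter plates were subsequently treated with CellTiter-Glo so that cell viability, reflected by luminescence, could be recorded for p53RE-bla cells dosed 16 h with compounds under microsomal activation (HLM and NADPH).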
# [7] = p53 small molecule agonists, cell-based qHTS assay with rat liver microsomes: qHTS cell viability counter screen (AID 1963580); note: nearly all actives have a fitted effect of over 45% in size
# Procedure, shortened: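 Intracellular ATP, by CellTiter-Glo luminescence, defines viability. HCT-116 p53RE-bla cells, 4,000 per well, were compound-treated in the presence of rat liver microsomes and NADPH for 16 h at 37 C.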
# [8] = p53 small molecule agonists, cell-based qHTS assay: qHTS cell viability counter screen (AID 1963581); note: nearly all actives have a fitted effect of over 45% in size; note: potency is the fitted concentration of half-maximal effect
# Procedure, shortened: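 Compounds are pinned onto HCT-116 p53RE-bla cells and left 16 h at 37 C. Following the reporter FRET read, ATP is quantified by CellTiter-Glo luminescence after 30 min at room temperature.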
# [9] = p53 small molecule agonists, cell-based qHTS assay (AID 1963582; active = well fitted activation curve with a large enough effect in the signal ratio in the repeat runs, not every such curve was filed as active; the % refers to the signal ratio)
# Procedure, shortened: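 Agonist activity was scored from beta-lactamase FRET fluorescence in p53RE-bla cells treated 16 h at 37 C with compounds in DMSO, substrate incubation being 2 h at room temperature.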
# [10] = biological target: 5-hydroxytryptamine receptor 2A (Homo sapiens) (UniProt P28223); test: 5-hydroxytryptamine receptor 2A (HTR2A) small molecule antagonists, cell-based qHTS assay (AID 1963586); note: nearly all actives have a fitted effect of over 45% in size
# Procedure, shortened: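 Antagonist-mode intracellular calcium assay: DOI (4 nM) added after 5 min compound pre-incubation at room temperature to dye-loaded HTR2A-CHO cells. Fluorescence followed for 3 min, sampled every second.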
# [11] = biological target: 5-hydroxytryptamine receptor 2A (Homo sapiens) (UniProt P28223); test: 5-hydroxytryptamine receptor 2A (HTR2A) small molecule agonists, cell-based qHTS assay (AID 1963587); note: nearly all actives have a fitted effect of over 30% in size
# Procedure, shortened: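 Kinetic calcium-flux fluorescence (2 min, 1 sec intervals) after compound addition in agonist mode. HTR2A-CHO cells were cultured 18 h, then dye-loaded 1 h at 37 C.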
# [12] = biological target: Muscarinic acetylcholine receptor M1 (Homo sapiens) (UniProt P11229); test: Cholinergic receptor muscarinic 1 (CHRM1) small molecule antagonists, cell-based qHTS assay (AID 1963588); note: nearly all actives have a fitted effect of over 40% in size; note: potency is the fitted concentration of half-maximal effect
# Procedure, shortened: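 CHRM1-CHO calcium-flux assay, antagonist mode. Cells were seeded 18 h, dye-loaded 1 h at 37 C and given compound for 5 min at RT, then acetylcholine was added at 50nM. FDSS fluorescence was read 3 min; 15 concentrations, three runs.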
# [13] = biological target: Muscarinic acetylcholine receptor M1 (Homo sapiens) (UniProt P11229); test: Cholinergic receptor muscarinic 1 (CHRM1) small molecule agonists, cell-based qHTS assay (AID 1963589); note: nearly all actives have a fitted effect of over 35% in size
# Procedure, shortened: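 Stable CHRM1-CHO cells (human receptor) were incubated 18 h, dye-loaded for 1 h at 37 C and exposed to test compounds for agonist activity, with calcium-dependent fluorescence followed kinetically.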
# [14] = cAMP Responsive Elements (CRE) small molecule agonists, cell-based qHTS assay (AID 1963590)
# Procedure, shortened: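 FRET-based beta-lactamase readout (LiveBLAzer B/G, 2 h RT) quantified CRE activation in HEK 293T CRE-bla cells after 3 h treatment with DMSO-dissolved compounds.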
# [15] = cAMP Responsive Elements (CRE) small molecule antagonists, cell-based qHTS assay (AID 1963591; active = well fitted inhibition curve with a large enough effect in the signal ratio in the repeat runs, not every such curve was filed as active; the % refers to the signal ratio)
# Procedure, shortened: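 qHTS in CRE-bla HEK 293T cells: compound in DMSO, then 0.25 uM NKH477 (final), 3 h at 37 °C/5% CO2; beta-lactamase FRET read-out after 2 h substrate incubation.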
# [16] = biological target: Beta-2 adrenergic receptor (Homo sapiens) (UniProt P07550); test: Adrenergic beta2 receptor (ADRB2) small molecule agonists, cell-based qHTS assay (AID 1963593);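 note: CHO cells stably overexpressing human ADRB2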
# Procedure, shortened: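 CHO cells stably over-expressing ADRB2 were plated overnight at 37C, then dosed with compounds plus a stimulation mix containing 100uM IBMX and 25uM Ro-20-1724 for 0.5hr at room temperature. cAMP was measured by HTRF competition, 1hr.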
# [17] = biological target: D(2) dopamine receptor (Homo sapiens) (UniProt P14416); test: Dopamine D2 receptor (DRD2) small molecule antagonists, cell-based qHTS assay (AID 1963595; active = well fitted inhibition curve with a large enough effect in the signal ratio in the repeat runs, with a control signal flat; the % refers to the signal ratio)
# Procedure, shortened: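 Stable D2 receptor HEK293 line, 24 h after seeding. Compound preincubated 10 min, then quinpirole (12 nM) with forskolin analogue NKH477 (200 nM), 30 min, room temperature. Detection by time-resolved FRET of cAMP.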
# [18] = biological target: Beta-2 adrenergic receptor (Homo sapiens) (UniProt P07550); test: Adrenergic beta2 receptor (ADRB2) small molecule antagonists, cell-based qHTS assay (AID 1963592); note: series mostly up to about 92 µM; nearly all actives have a fitted effect of over 50% in size
# Procedure, shortened: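 Cells (CHO, stable ADRB2 overexpression) incubated 18-20hr at 37C; compounds added from DMSO; agonist mix (1nM isoproterenol, 100uM IBMX, 25uM Ro-20-1724) added; 0.5hr RT; d2-cAMP and anti-cAMP-cryptate added; 1hr RT; 665/615 nm read.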
# [19] = biological target: D(2) dopamine receptor (Homo sapiens) (UniProt P14416); test: Dopamine D2 receptor (DRD2) small molecule agonists, cell-based qHTS assay (AID 1963594); note: nearly all actives have a fitted effect of over 35% in size
# Procedure, shortened: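 cAMP accumulation in DRD2-HEK293 cells measured by HTRF after 1 h detection; compounds added 10 min before NKH477 (200nM […]) forskolin-analogue stimulation, 30 min at room temperature, with Ro20-1724 present at 0.1 mM final.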
# [20] = biological target: KiSS-1 receptor (Homo sapiens) (UniProt Q969F8); test: Human kisspeptin (KISS1R) small molecule agonists, calcium flux assay in KISS1R-HEK293 cells (AID 1920064; active = well fitted curve in the direction sought with a large enough effect in the repeat runs; an effect the other way counts as inactive or inconclusive)
# Procedure, shortened: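 Intracellular calcium mobilization in KISS1R-HEK293 cells was recorded by fluorescence (Ex/Em 480/540) for 3 min following compound addition to cells pre-loaded 1 h with calcium dye.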
# Sequence of Beta-2 adrenergic receptor (Homo sapiens) (P07550 whole entry, looked up): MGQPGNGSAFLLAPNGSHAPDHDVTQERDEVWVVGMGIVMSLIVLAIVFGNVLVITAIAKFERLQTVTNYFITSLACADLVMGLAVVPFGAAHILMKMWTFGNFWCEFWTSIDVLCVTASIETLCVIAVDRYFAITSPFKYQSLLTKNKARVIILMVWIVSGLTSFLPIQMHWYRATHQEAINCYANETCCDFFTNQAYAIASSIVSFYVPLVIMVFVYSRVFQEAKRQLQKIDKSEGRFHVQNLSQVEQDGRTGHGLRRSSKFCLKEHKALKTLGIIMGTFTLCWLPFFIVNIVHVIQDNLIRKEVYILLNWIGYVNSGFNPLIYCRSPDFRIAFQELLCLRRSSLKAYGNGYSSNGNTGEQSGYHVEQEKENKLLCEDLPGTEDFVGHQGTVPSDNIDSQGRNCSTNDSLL
# Sequence of Muscarinic acetylcholine receptor M1 (Homo sapiens) (P11229 whole entry, looked up): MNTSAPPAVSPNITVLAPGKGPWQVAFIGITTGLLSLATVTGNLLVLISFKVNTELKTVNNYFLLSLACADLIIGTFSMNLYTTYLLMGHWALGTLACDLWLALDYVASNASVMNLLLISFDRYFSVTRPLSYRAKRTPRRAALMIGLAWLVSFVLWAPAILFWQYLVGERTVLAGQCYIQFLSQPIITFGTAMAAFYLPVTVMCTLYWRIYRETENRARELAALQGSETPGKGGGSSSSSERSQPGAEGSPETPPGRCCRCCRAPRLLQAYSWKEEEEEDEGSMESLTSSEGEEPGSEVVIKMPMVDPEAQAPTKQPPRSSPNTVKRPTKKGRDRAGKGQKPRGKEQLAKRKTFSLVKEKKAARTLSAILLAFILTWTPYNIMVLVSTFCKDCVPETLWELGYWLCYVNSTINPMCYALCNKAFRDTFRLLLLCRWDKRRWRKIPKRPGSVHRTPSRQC
# Sequence of D(2) dopamine receptor (Homo sapiens) (P14416 whole entry, looked up): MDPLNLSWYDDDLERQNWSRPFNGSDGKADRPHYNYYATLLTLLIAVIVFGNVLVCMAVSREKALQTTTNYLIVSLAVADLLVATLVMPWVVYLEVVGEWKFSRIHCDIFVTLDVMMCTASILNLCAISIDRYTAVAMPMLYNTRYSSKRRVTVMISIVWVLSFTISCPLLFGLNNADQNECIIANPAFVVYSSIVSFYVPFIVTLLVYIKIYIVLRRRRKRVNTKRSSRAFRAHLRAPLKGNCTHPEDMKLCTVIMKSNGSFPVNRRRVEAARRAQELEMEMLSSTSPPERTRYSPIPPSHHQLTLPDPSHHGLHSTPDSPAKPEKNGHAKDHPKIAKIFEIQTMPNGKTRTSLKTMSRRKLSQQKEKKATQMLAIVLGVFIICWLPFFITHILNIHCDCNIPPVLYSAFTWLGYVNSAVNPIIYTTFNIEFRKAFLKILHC
# Sequence of Gonadotropin-releasing hormone receptor (Homo sapiens) (P30968 whole entry, looked up): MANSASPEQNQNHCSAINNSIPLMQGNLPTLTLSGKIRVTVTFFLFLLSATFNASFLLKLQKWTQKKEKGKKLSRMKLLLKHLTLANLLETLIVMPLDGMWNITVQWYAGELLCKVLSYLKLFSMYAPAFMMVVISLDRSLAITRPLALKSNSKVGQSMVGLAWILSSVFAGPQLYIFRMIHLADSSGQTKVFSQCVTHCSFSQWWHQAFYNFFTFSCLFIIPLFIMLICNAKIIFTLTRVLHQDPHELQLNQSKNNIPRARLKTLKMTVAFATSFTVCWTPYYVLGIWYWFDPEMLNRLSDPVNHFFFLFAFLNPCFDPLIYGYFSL
# Sequence of KiSS-1 receptor (Homo sapiens) (Q969F8 whole entry, looked up): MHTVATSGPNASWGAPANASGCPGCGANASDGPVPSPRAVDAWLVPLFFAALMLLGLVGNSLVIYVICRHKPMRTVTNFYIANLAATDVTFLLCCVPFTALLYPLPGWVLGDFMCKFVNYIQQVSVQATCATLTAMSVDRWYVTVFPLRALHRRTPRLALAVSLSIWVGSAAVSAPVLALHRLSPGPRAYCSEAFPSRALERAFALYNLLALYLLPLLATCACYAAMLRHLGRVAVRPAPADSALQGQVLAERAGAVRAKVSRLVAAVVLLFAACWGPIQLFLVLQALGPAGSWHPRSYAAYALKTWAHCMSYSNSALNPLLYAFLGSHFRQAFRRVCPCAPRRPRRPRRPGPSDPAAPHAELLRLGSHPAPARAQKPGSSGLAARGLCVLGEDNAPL
# Sequence of 5-hydroxytryptamine receptor 2A (Homo sapiens) (P28223 whole entry, looked up): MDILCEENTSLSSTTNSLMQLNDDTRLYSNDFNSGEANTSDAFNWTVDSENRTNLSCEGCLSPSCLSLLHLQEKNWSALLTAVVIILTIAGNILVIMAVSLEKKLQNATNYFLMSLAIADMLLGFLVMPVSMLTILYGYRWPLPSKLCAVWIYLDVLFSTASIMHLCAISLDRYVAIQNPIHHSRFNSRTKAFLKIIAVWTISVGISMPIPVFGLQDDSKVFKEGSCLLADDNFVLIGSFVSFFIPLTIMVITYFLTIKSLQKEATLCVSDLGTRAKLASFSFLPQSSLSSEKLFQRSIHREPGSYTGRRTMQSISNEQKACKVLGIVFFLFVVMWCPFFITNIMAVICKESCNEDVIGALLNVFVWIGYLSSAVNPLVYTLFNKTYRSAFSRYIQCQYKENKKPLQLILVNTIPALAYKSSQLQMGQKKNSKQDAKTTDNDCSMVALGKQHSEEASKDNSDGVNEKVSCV
Structure (SMILES),Potency [1],Potency [2],Potency [3],Potency [4],Potency [5],Potency [6],Potency [7],Potency [8],Potency [9],Potency [10],Potency [11],Potency [12],Potency [13],Potency [14],Potency [15],Potency [16],Potency [17],Potency [18],Potency [19],Potency [20]
CC(=O)OCCCc1ccccc1,inactive,inactive,inactive,inactive,inactive,inactive,inactive,inactive,inactive,inactive,inactive,inactive,inactive,inactive,inactive,inactive,inactive,,,
NC1CCCCC1N (stereo not drawn),inactive,inactive,inactive,inactive,inactive,inactive,,,inactive,inactive,inactive,inactive,inactive,inactive,inactive,,inactive,inactive,inactive,
CC1=CC(=O)NS(=O)(=O)O1,inactive,inactive,inactive,,,inactive,inactive,23 µM (active) and inactive,,inactive,inactive,,inactive,inactive,inactive,inactive,inactive,inactive,inactive,inactive
CCOc1ccc(N)c([N+](=O)[O-])c1,inactive,inactive,inactive,inactive,inactive,inactive,inactive,inactive,inactive,inactive,inactive,inactive,inactive,inactive,,inactive,inactive,inactive,,
CC(C)(C)NC(=O)[C@@H]1CN(Cc2cccnc2)CCN1C[C@@H](O)C[C@@H](Cc1ccccc1)C(=O)N[C@H]1c2ccccc2C[C@H]1O,inactive,inactive,inactive,,,,,inactive,inactive,,,,,inactive,,,inactive,inactive,inactive,inactive
CCCCCCOCCOCCO,inactive,inactive,inactive,,,inactive,inactive,inactive,,inactive,inactive,inactive,inactive,inactive,inactive,,,inactive,inactive,inactive
CCOC(=O)CC(C)=O,inactive,inactive,inactive,,,inactive,inactive,inactive,,inactive,inactive,inactive,inactive,inactive,inactive,,,inactive,,
O=S(=O)(O)c1ccccc1,inactive,inactive,inactive,,,inactive,inactive,inactive,,inactive,inactive,inactive,inactive,inactive,inactive,inactive,inactive,inactive,inactive,inactive
CCN(CC)CCOc1ccc(/C(=C(\Cl)c2ccccc2)c2ccccc2)cc1,22.1 µM (active) and 29.8 µM (active),inactive,inactive,,,33.1 µM (active) and inactive,inactive,inactive,,,,,,,,,,,inactive,inactive
O=P(O)(O)O,inactive,inactive,inactive,,,inactive,inactive,inactive,,inactive,,inactive,inactive,inactive,inactive,inactive,inactive,,inactive,inactive
CCC(C)=O,inactive,inactive,inactive,inactive,inactive,inactive,inactive,inactive,inactive,inactive,inactive,inactive,inactive,inactive,inactive,inactive,,inactive,inactive,
c1ccc2c(c1)ccc1ncccc12,inactive,inactive,inactive,,,inactive,,inactive,,inactive,inactive,inactive,inactive,,,,,inactive,inactive,inactive
Cc1ccc(/C(=C\CN2CCCC2)c2ccccn2)cc1,inactive,inactive,inactive,,,,,,,inactive,,1.4 µM (active) and 2.59 µM (active),inactive,inactive,,inactive,inactive,inactive,inactive,inactive
O=C(O)CCc1ccccc1,inactive,inactive,inactive,,,inactive,inactive,inactive,inactive,inactive,inactive,inactive,inactive,inactive,inactive,inactive,,inactive,inactive,
COC(=O)Nc1nc2ccc(S(=O)c3ccccc3)cc2[nH]1 (stereo not drawn),inactive,inactive,inactive,,,inactive,inactive,,,,,,,inactive,inactive,inactive,inactive,inactive,inactive,inactive
CC(=O)CC(=O)Nc1ccccc1C,inactive,,inactive,inactive,inactive,inactive,inactive,inactive,inactive,inactive,inactive,inactive,inactive,inactive,inactive,inactive,inactive,inactive,inactive,inactive
CCOc1ncc(F)c(=O)[nH]1,inactive,inactive,inactive,,inactive,inactive,inactive,inactive,inactive,inactive,inactive,,inactive,inactive,inactive,inactive,inactive,inactive,inactive,inactive
CC(C)(C)NC[C@H](O)COc1nsnc1N1CCOCC1,inactive,inactive,inactive,inactive,inactive,,inactive,inactive,inactive,,,,,inactive,inactive,,,,inactive,
C[C@@H]1CC(=O)NN=C1c1ccc(NN=C(C#N)C#N)cc1,11.9 µM (active) and 21.1 µM (active),inactive,,,,inactive,inactive,inactive,,inactive,inactive,inactive,,,,,,inactive,inactive,inactive

# Source: PubChem BioAssay (Tox21)
